From PubChem
hgDAF12 agonist: activates the H. glycines DAF-12 receptor ligand-binding domain; activation, % at 6.8 µM; HEK293 GAL4-hgDAF12 UAS-luciferase reporter, agonist luminescence; normalized to butyrate control; hit rate 1.8% among 370,000; AID 687014;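 active = activation above a cutoff set at the mean of all screened compounds plus 3 SD, cut at about 10% in these data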;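 note: 0% = DMSO wells and 100% = sodium butyrate wells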
AHR activator: activates the human aryl hydrocarbon receptor. P35869. AHR-responsive luciferase reporter cells, luminescence. activation, % at 5 µM. hit rate 2.5% among 320,000; in the data active = activation above about 47%;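 note: 0% = vehicle wells and 100% = reference agonist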
hcDAF-12 act: H. contortus DAF-12 activation, primary screen | HEK293 hcDAF-12 lit1-tk-luc reporter, luminescence; 0% DMSO, 100% Δ7-dafachronic acid | activation, % at 6.8 µM | hit rate 1.4% among 370,000 | AID 652067;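 active = activation above the mean of all tested compounds plus 3 SD, cut at about 5.5% in these data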;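 note: 100% = response to 3 µM Δ7-dafachronic acid high control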
DAX1 inh-1: inhibits human nuclear receptor DAX1; HEK293 Gal4-DAX1 luciferase reporter, luminescence; inhibition, % at 6.75 µM; P51843; AID 504766; hit rate 0.99% among 340,000;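 active = inhibition above the mean over all tested compounds plus 3 SD, cut at about 4.2% in these data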;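 note: 0% = DAX1-transfected cells with DMSO and 100% = empty-vector control cells with DMSO; inhibition shows as a rise in luminescence from relieved DAX1 repression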
DAX1 inh-2: DAX1 (NR0B1) inhibition, primary screen; HEK293T StAR-luciferase reporter, SF-1/DAX-1 repression relief; inhibition, % at 6.8 µM; hit rate 1.1% among 370,000;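 active = inhibition above the mean over all tested compounds plus 3 SD, cut at about 3.6% in these data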;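 note: 0% = DAX-1 cells with DMSO and 100% = cells lacking DAX-1 with DMSO; higher inhibition means more luminescence from relief of DAX-1 repression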
ssDAF-12 act: activators of S. stercoralis DAF-12 nuclear receptor | HEK293 ssDAF-12/GRIP1 lit1-tk-luc reporter, luminescence; % of 3 µM dafachronic acid response | activation, % at 6.8 µM | hit rate 1% among 370,000 | AID 652126;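 active = activation above the mean over all tested compounds plus 3 SD, cut at about 0.9% in these data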;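 note: 0% = DMSO-only wells and 100% = 3 µM delta7-dafachronic acid wells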
An asterisk follows results filed as active; ! = not confirmed by another sample. Only some compounds are listed: those with a hit (about 5.7% of all), similar ones and a draw of the others.

What do the screens show for `Cn1c(=O)cc(C(=O)N/N=C/c2ccc(Cl)cc2)[nH]c1=O`?
hgDAF12 agonist: 0.4; AHR activator: 1.2; hcDAF-12 act: -2.1; DAX1 inh-2: -0.1; ssDAF-12 act: -1.5

What do the screens show for `CCCCCCCCC1=NCCc2c1[nH]c1ccccc21`?
hgDAF12 agonist: 4.9; AHR activator: 36.1; hcDAF-12 act: 4.6; DAX1 inh-1: 1.3; DAX1 inh-2: -0.3; ssDAF-12 act: 0.1

Results for Cc1ccc(NC(=O)C2(C)CCN2C(=O)CCC2CCCC2)cc1C (stereo not drawn) ?
hgDAF12 agonist: 0.9; hcDAF-12 act: 0.8; DAX1 inh-2: 0.3; ssDAF-12 act: -1.4

How did C[N+](C)(C)CCOC(=O)CCC(=O)OCC[N+](C)(C)C do in these assays?
hgDAF12 agonist: 11.1*!; AHR activator: -0.9; hcDAF-12 act: -1.0; DAX1 inh-1: -0.2; DAX1 inh-2: 0.6; ssDAF-12 act: -0.7

Results for Cn1c(=NCC(O)COc2ccccc2)sc2ccccc21 (stereo not drawn) ?
hgDAF12 agonist: -1.3; AHR activator: -13.3; hcDAF-12 act: -1.2; DAX1 inh-1: 0.2; DAX1 inh-2: 0.3; ssDAF-12 act: -1.4

How did COCCn1c(-c2ccccc2)nc2ccccc21 do in these assays?
hgDAF12 agonist: 7.4; AHR activator: 5.1; hcDAF-12 act: -0.8; DAX1 inh-1: 2.3; DAX1 inh-2: -0.1; ssDAF-12 act: -1.0

Results for COc1ccccc1C1Nc2cccc3cccc(c23)N1 ?
hgDAF12 agonist: -3.3; AHR activator: 60.3*; hcDAF-12 act: -0.9; DAX1 inh-1: -0.3; DAX1 inh-2: -0.9; ssDAF-12 act: -1.8

What do the screens show for `Fc1ccc(C2=CC(c3ccc(Br)o3)n3ncnc3N2)cc1` (stereo not drawn)?
AHR activator: 86.5*; DAX1 inh-1: -0.8

Results for CC(C)(C)S(=O)(=O)N1C[C@@H]2CC/C=C\C/C(c3ccccc3)=C\2[C@H]1CCO ?
hgDAF12 agonist: 4.5; hcDAF-12 act: -1.0; DAX1 inh-1: 1.3; DAX1 inh-2: 2.8; ssDAF-12 act: -0.9

Results for CCc1c(-c2cccc(F)c2)ncn1CCc1ccccc1OC ?
hgDAF12 agonist: -3.8; hcDAF-12 act: -3.0; DAX1 inh-2: -2.7; ssDAF-12 act: -1.6

How did O=C(NCC(=O)N1CCN(c2ccccc2O)CC1)c1cccs1 do in these assays?
hgDAF12 agonist: 0.7; AHR activator: 4.6; hcDAF-12 act: 0.5; DAX1 inh-1: 1.0; DAX1 inh-2: 1.9; ssDAF-12 act: -0.8

How did O=C(c1ccc(-c2ccc([N+](=O)[O-])cc2)o1)N1CCN(S(=O)(=O)c2cccs2)CC1 do in these assays?
hgDAF12 agonist: 0.6; AHR activator: -1.7; hcDAF-12 act: -1.1; DAX1 inh-1: -0.9; DAX1 inh-2: -2.1; ssDAF-12 act: -1.3

Results for O=C(c1ccco1)N1CCC(c2nc3ccccc3[nH]2)CC1 ?
hgDAF12 agonist: 0.4; AHR activator: -2.1; hcDAF-12 act: -0.6; DAX1 inh-1: -0.8; DAX1 inh-2: 2.2; ssDAF-12 act: -0.4

How did COc1cc(OC)cc(C(=O)NC(=S)Nc2nnn(C)n2)c1 do in these assays?
hgDAF12 agonist: -2.1; AHR activator: 14.0; hcDAF-12 act: -2.2; DAX1 inh-1: 0.4; DAX1 inh-2: -0.3; ssDAF-12 act: -0.4

How did COc1ccc(C(=O)c2c[nH]c3ccccc23)cc1 do in these assays?
hgDAF12 agonist: 11.5*; AHR activator: 15.5; hcDAF-12 act: 3.7; DAX1 inh-1: 2.1; DAX1 inh-2: 3.2; ssDAF-12 act: 0.9

How did CCc1nnc(NC(=O)c2cccc(C(=O)Nc3nnc(CC)s3)n2)s1 do in these assays?
hgDAF12 agonist: -0.7; AHR activator: 8.3; hcDAF-12 act: -0.3; DAX1 inh-1: -0.7; DAX1 inh-2: 0.0; ssDAF-12 act: -1.4

What do the screens show for `CCCCN1CC(COCc2ccccc2)Oc2cccc(Sc3ccc(OC)c(OC)c3)c2S1(=O)=O` (stereo not drawn)?
hgDAF12 agonist: 3.1; hcDAF-12 act: 1.4; DAX1 inh-2: 4.2*; ssDAF-12 act: -1.3

Results for CC(C)c1ccc(N=C2NN=C(c3cccs3)CS2)cc1 ?
hgDAF12 agonist: 5.9; AHR activator: 17.9; hcDAF-12 act: 2.2; DAX1 inh-1: 7.2*; DAX1 inh-2: 3.2; ssDAF-12 act: -0.1

How did CC(C)CNC(=O)C(=O)NCC1OCCCN1S(=O)(=O)c1ccc2c(c1)OCCO2 (stereo not drawn) do in these assays?
hgDAF12 agonist: 2.8; AHR activator: 3.8; hcDAF-12 act: -2.0; DAX1 inh-1: 0.2; DAX1 inh-2: -1.3; ssDAF-12 act: -1.3

How did Cc1nc2ccc(C(=O)Nc3ccccc3Cl)cc2s1 do in these assays?
hgDAF12 agonist: 10.7*; hcDAF-12 act: 0.7; DAX1 inh-1: 3.1; DAX1 inh-2: 2.1; ssDAF-12 act: -0.9

What do the screens show for `Nc1ccc2ccccc2c1N=Nc1ccccc1`?
hgDAF12 agonist: 3.8; hcDAF-12 act: 4.3; DAX1 inh-1: 0.7; DAX1 inh-2: 1.0; ssDAF-12 act: 1.3*

What do the screens show for `Cc1ccc(C(=O)/C=C2\NCCNC2=O)cc1`?
hgDAF12 agonist: 12.9*; AHR activator: -0.5; hcDAF-12 act: 3.4; DAX1 inh-1: 1.7; DAX1 inh-2: 3.8*; ssDAF-12 act: 0.0

What do the screens show for `COc1ccc(/C=C/C(=O)NCCc2nc3ccccc3[nH]2)cc1`?
hgDAF12 agonist: 2.4; AHR activator: 10.1; hcDAF-12 act: 1.1; DAX1 inh-2: -0.8; ssDAF-12 act: 1.1*

Results for O=C(/C=C/c1ccc(Cl)cc1)Nc1ccc(N2CCCCC2)cc1 ?
hgDAF12 agonist: -0.8; AHR activator: 3.0; hcDAF-12 act: -0.9; DAX1 inh-1: 0.4; DAX1 inh-2: 0.1; ssDAF-12 act: -0.8

What do the screens show for `CC(CNc1nc2ccc(Cl)cc2n2cnnc12)c1ccccc1` (stereo not drawn)?
hgDAF12 agonist: -1.8; AHR activator: 6.8; hcDAF-12 act: -2.3; DAX1 inh-1: 5.5*; DAX1 inh-2: -0.2; ssDAF-12 act: -1.5

How did CCOc1ccccc1NC(=O)c1cccc2ccccc12 do in these assays?
hgDAF12 agonist: -1.4; AHR activator: 74.3*; hcDAF-12 act: -1.9; DAX1 inh-1: 0.1; DAX1 inh-2: -0.3; ssDAF-12 act: 0.4

Results for CN(C)CCNc1oc(-c2cccc(Cl)c2)nc1C#N ?
hgDAF12 agonist: 1.4; AHR activator: 77.6*; hcDAF-12 act: -1.1; DAX1 inh-1: 1.7; DAX1 inh-2: 0.4; ssDAF-12 act: -1.2

How did Oc1ccc(Nc2nc(-c3cccs3)cs2)cc1 do in these assays?
hgDAF12 agonist: -1.1; AHR activator: 0.4; hcDAF-12 act: -1.6; DAX1 inh-1: 2.5; DAX1 inh-2: 0.0; ssDAF-12 act: -0.9

How did O=C(c1cc2cc(Cl)ccc2oc1=O)N1CCCCCCC1 do in these assays?
hgDAF12 agonist: -0.4; AHR activator: 1.3; hcDAF-12 act: 2.1; DAX1 inh-1: 4.5*; DAX1 inh-2: -0.3; ssDAF-12 act: -1.1

What do the screens show for `O=C(NC1CCCCC1)C1Cc2ccccc2CN1S(=O)(=O)c1ccc(F)cc1` (stereo not drawn)?
hgDAF12 agonist: 0.9; AHR activator: -1.9; hcDAF-12 act: -2.8; DAX1 inh-1: -0.5; DAX1 inh-2: 0.3; ssDAF-12 act: -1.3
